Gal4-VP16 FLuc = VP16 counterscreen qHTS for inhibitors of ROR gamma transcriptional activity. Drosophila S2 Gal4-VP16 UAS-luciferase, luminescence, 20 h. Potency, µM (highest dose often 53.6 µM), for the others: at the top dose activity, negative = inhibition, usual class: inhibitors. 310,000 tested, 3.5% active;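 note: Gal4-VP16 expression switched on by copper sulfate through the metallothionein promoter; % is set by controls: 0 for no effect and ±100 for the full control effect; nearly all actives have a fitted effect of over 50% in size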
ATXN2 expr inh = Primary qHTS for Inhibitors of ATXN expression | 360,000 tested, 0.72% active | HEK-293 ATXN2-luciferase reporter, luminescence, 24 h | Potency, µM (highest dose often 57 µM), for the others: at the highest dose activity change, negative = inhibition, actives largely listed as inhibitors; note: % is set by controls: 0 for no effect and ±100 for the full control effect; nearly all actives have a fitted effect of over 55% in size
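qHTS (up to 57 uM final) was run with 24 h compound exposure of reporter cells at 37 °C. Each well was multiplexed: SteadyGlo luminescence measured ATXN2-luciferase expression after a fluorogenic Gly-Phe-AFC viability readout (25 uM final).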
HepG2 viability = qHTS for Inhibitors of TGF-b: Cytotox Counterscreen; HepG2 CAGA-GFP viability, ATP luminescence, 18 h; 410,000 tested, 0.76% active; AID 588856, 2011; Potency, µM (top dose mostly 46.1 µM), for inactives: at the top dose activity change, negative = cytotoxicity, actives largely listed as cytotoxic
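HepG2 CAGA-GFP cells (1000/well, DMEM with 1% FBS) received compound, then TGF-beta at 500 pg/mL final, and were incubated 18 hours at 37 degrees C. Viability was read by CellTiter-Glo luminescence. Media-only wells were set as complete cell-killing and DMSO as no toxicity.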
ATXN viability = Viability Counterscreen for Primary qHTS for Inhibitors of ATXN expression | S2 cells (HEK-293 line with an ATXN2-luciferase reporter) viability, CellTiter-Fluor protease fluorescence, 24 h | Potency, µM (top dose mostly 56.7 µM), most hits filed as cytotoxic | 400,000 tested, 0.49% active | AID 651635, 2014; note: nearly all actives have a fitted effect of over 40% in size
RORg inh = qHTS for inhibitors of ROR gamma transcriptional activity | Nuclear receptor ROR-gamma (Mus musculus), P51450 | Drosophila S2 Gal4-RORgamma UAS-luciferase reporter, 20 h | AID 2551, 2010 | 310,000 tested, 5.4% active | Potency, µM (series often up to 53.6 µM), for inactives: at the top dose activity change, negative = inhibition, actives largely listed as inhibitors; note: % is set by controls: 0 for no effect and ±100 for the full control effect; nearly all actives have a fitted effect of over 60% in size
Target sequence (P51450 whole entry, looked up, the tested form may be a part): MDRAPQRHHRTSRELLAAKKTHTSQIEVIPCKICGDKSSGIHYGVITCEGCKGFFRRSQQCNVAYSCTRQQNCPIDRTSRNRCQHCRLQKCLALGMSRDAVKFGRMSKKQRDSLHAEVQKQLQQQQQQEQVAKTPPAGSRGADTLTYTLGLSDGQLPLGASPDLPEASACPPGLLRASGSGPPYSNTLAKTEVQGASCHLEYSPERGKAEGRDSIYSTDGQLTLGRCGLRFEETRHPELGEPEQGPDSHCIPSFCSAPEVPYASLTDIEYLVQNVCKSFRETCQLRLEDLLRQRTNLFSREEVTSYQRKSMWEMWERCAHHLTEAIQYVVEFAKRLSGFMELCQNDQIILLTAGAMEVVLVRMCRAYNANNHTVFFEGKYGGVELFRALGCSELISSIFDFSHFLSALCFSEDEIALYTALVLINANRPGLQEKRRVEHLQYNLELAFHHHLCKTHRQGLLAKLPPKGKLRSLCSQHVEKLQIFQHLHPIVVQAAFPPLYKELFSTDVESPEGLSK
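Schneider cells (Drosophila), stable Gal4 DBD–ROR gamma + UAS-luc; 1 hr cmpd preincubation; Cu2+ induction 700 uM final; 20 hr ambient; luminescence.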
TGFb inhibitor = qHTS for Inhibitors of TGF-b | HepG2 CAGA-GFP TGF-b/SMAD3 reporter, GFP fluorescence, 18 h; TGF-beta stimulated, 500 pg/mL final | Potency, µM (titrated, usually from 46.1 µM), without a hit: at the top dose activity, negative = inhibition, hits mostly inhibitors | 410,000 tested, 1.2% active | AID 588855, 2011; note: % is set by controls: 0 for no effect and ±100 for the full control effect; nearly all actives have a fitted effect of over 65% in size
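First, reporter cells (HEPG2 CAGA-GFP) rested 2 h at 37 degrees C. Next, compounds were pinned in and TGF-beta added to 500 pg/mL final. After 18 h, GFP was imaged per cell and summed per well.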
An asterisk follows results filed as active; i = inactive; ? = inconclusive; / = no result shown; [ ] = remark or other dose. Hits are enriched below; roughly 6.3% of the tested compounds scored in any of these assays. Calls come from the whole dose curve; as a rule, active = well fitted curve in the direction sought with a large enough effect; inconclusive = small, poorly fitted or top-dose-only effect, or another doubt; inactive = no such curve, though single readings can be large; an effect the other way counts as inactive or inconclusive. Potency is the fitted concentration of half-maximal effect.

SMILES	Gal4-VP16 FLuc	ATXN2 expr inh	HepG2 viability	ATXN viability	RORg inh	TGFb inhibitor
CC(C)C(=O)NC(c1ccccc1)c1cc([N+](=O)[O-])c2cccnc2c1O (stereo not drawn)	?	?	-40.1%	i	6.31µM*	-9.3%
O=C(Nc1ccc(Br)cc1)c1cccc(S(=O)(=O)Nc2ccc(Br)cc2)c1	7.94µM*	/	/	/	?	/
Cc1ccc(CN(Cc2cc3cc(C)ccc3[nH]c2=O)Cc2nnnn2Cc2ccccc2)cc1	/	/	-5.3%	/	/	5.4%
O=C(Nc1ccccc1)C(c1ccccc1)c1ccccc1	-14.4%	9.8%	-4.2%	i	-20.4%	0.0%
O=C1[C@H]2[C@@H](C(=O)N1c1cccc3ccccc13)C1(C(=O)c3ccccc3C1=O)N1CCC[C@@H]21	20µM*	17.8%	-0.5%	i	-80.2%	0.0%
CC1(Cc2ccc(Cl)c(Cl)c2)C(=O)Nc2ccc(S(=O)(=O)NC3CCCCC3)cc21 (stereo not drawn)	/	-13.4%	-97.2%	i	/	12.6µM*
CCN1CCN(C(=O)c2ccc3c(=O)n(C4CCCC4)c(=S)[nH]c3c2)CC1	14.1µM*	3.3%	-18.0%	i	7.08µM*	0.0%
Cc1cc(NCCCCCCCNc2cc(C)nc3cc([N+](=O)[O-])ccc23)c2ccc([N+](=O)[O-])cc2n1	/	?	-116.8%	21.2µM*	/	8.91µM*
O=C(Cc1ccc(-c2ccccc2)cc1)NCCS(=O)(=O)N1CCN(c2cccc(Cl)c2)CC1	/	/	0.0%	/	/	8.8%
Cc1ccc2cc(CNC(C)CO)c(N3CCC(O)CC3)nc2c1 (stereo not drawn)	/	/	/	i	/	/
Cc1cccc2sc(N(Cc3cccnc3)C(=O)CCS(=O)(=O)c3ccccc3)nc12	/	/	20µM*	/	/	11.2µM*
CC(C)NC(=S)NNc1nc2ccccc2s1	3.98µM*	22.3%	5.4%	i	2.51µM*	-10.4%
Cc1ccc(/C=N/Nc2nc(C(C)(C)C)cs2)o1	-2.5%	/	-14.5%	i	-37.5%	-7.7%
Cc1ccc(C2=NN(CCC(=O)NCCc3cccc(C)c3)C(=O)CC2)cc1	/	/	-15.0%	/	/	?
Nc1[nH]c(C(=O)c2ccc(Br)cc2)c(-c2ccc(Br)cc2)c1C(=O)NCCc1c[nH]c2ccccc12	/	-28.3%	/	?	/	/
CCOc1cc(N2CCOCC2)c(OCC)cc1NC(=O)Cc1ccccc1OC	22.4µM*	-4.1%	-1.6%	i	-52.9%	-25.0%
Cc1c(Cl)cccc1N1CC(c2nc3ccccc3n2Cc2ccccc2F)CC1=O (stereo not drawn)	/	0.0%	-30.9%	31.6µM*	/	?
Cc1cc(F)ccc1NC(=O)CCc1c(C)nn(-c2ccc(N3CCCCC3)nn2)c1C	0.8%	-4.4%	4.7%	i	8.91µM*	-25.3%
C=CCn1c(-c2cc(-c3ccccc3)sc2N)n[nH]c1=S	10µM*	0.6%	0.1%	?	2.24µM*	5.0%
O=C(Nc1ccc(F)cc1)NC1CCCCC1	1.0%	39.1%	-13.6%	i	4.2%	-0.2%
O=C(Nc1nc(-c2ccccn2)cs1)C1CC(=O)N(c2ccc3c(c2)OCCO3)C1 (stereo not drawn)	?	-2.0%	-27.8%	i	10µM*	7.6%
Cc1ccccc1C(=O)Nc1ccccn1	15.6%	22.6%	0.2%	i	3.4%	-4.4%
Cn1ncc2c(NNC(=O)c3ccccc3Cl)ncnc21	?	-2.0%	-12.2%	i	1µM*	-2.8%
C#Cc1cccc(C(=O)NCc2nc(-c3ccccc3NC(C)=O)oc2C)c1	/	/	/	i	/	/
CCOC(=O)N1CCN(C(=S)NC(=O)C2CCCC2)CC1	-7.5%	-0.6%	15.7%	i	-34.7%	2.3%
SMILES	Gal4-VP16 FLuc	ATXN2 expr inh	HepG2 viability	ATXN viability	RORg inh	TGFb inhibitor
CC(C)(C)c1ccc2c(S(=O)(=O)O)c(C(C)(C)C)ccc2c1	4.0%	/	/	i	32.3%	/
Oc1c(N=Nc2ccccn2)ccc2ccccc12	-74.2%	7.94µM*	-43.6%	10µM*	0.112µM*	6.31µM*
CCC/C=N/NC(=O)c1ccccc1O	-81.0%	3.3%	3.9%	i	10µM*	-1.1%
CCN(C(=O)CSc1nc2ccccc2n1Cc1ccc(C(=O)OC)cc1)c1ccccc1	/	-4.8%	-39.7%	i	/	?
Cc1ccc(-c2nc(N)s[n+]2-c2ccccc2)cc1	-7.1%	47.9%	-3.0%	i	-10.4%	6.8%
O=S(=O)(NCc1ccncc1)c1ccccc1	15.8µM*	-21.8%	-71.7%	i	18.4%	-2.5%
COc1ccc(C2NN=C(c3ccc(C)cc3)S2)cc1 (stereo not drawn)	7.08µM*	/	-4.3%	i	?	-8.1%
Cc1c(-c2ccccc2)sc2nc[nH]c(=S)c12	1µM*	-1.1%	-16.6%	i	0.501µM*	7.2%
CC[C@@H]1CC2=C(C(=O)OC(C)(C)O2)[C@H](c2ccc(F)cc2)O1	/	2.8%	5.2%	i	/	?
CCOC(=O)Cc1csc(NC(=S)NC(=O)c2ccc(Cl)cc2)n1	?	-37.1%	2.9%	i	7.08µM*	1.1%
COc1ccc(C)cc1NC(=O)COC(=O)c1c(C)nn(-c2ccccc2)c1C	/	22.4µM*	-14.6%	?	/	-9.0%
CC1=C(C(=O)N2CCOCC2)CC(CC(=O)NCC2CCCCC2)C(=O)N1CCC1=CCCCC1 (stereo not drawn)	/	4.3%	-33.7%	i	/	-21.9%
Nc1nc2ccccc2n1CCOc1ccc(F)cc1	-5.1%	/	-27.9%	?	-26.8%	-25.8%
CCN(CC)C(=S)SCC(=O)Nc1nc(=O)c2ccccc2s1	11.2µM*	30.3%	-7.3%	i	?	-21.0%
Cc1c(C(=O)NCCCc2ccncc2)cnn1-c1nccc(-c2ccccc2F)n1	/	/	/	i	/	/
O=C(O)CCc1ccc(-c2cccs2)o1	?	14.6%	-2.1%	i	11.2µM*	0.3%
CC1(C)CCN2CCC(C)(C)c3c(O)ccc1c32	?	3.16µM*	-17.9%	?	?	60.7%
Nc1ncnc(Sc2ccccc2)c1[N+](=O)[O-]	?	27.6%	6.9%	i	10µM*	-26.1%
CN(Cc1ccccc1F)c1nc(-c2cccnc2)nc2ccccc12	2.7%	-16.5%	-2.5%	i	-5.3%	-18.0%

Source: PubChem BioAssay (National Center for Advancing Translational Sciences (NCATS))
